# MBD2 DNA inh = blocks human MBD2 binding to methylated DNA; hit rate 0.31% among 370,000; TR-FRET, MBD2 binding to methylated oligonucleotide; inhibition, % at 4.4 µM; AID 686964; Q9UBB5; in the data active = inhibition above about 13%
# Target sequence (Q9UBB5 whole entry, looked up): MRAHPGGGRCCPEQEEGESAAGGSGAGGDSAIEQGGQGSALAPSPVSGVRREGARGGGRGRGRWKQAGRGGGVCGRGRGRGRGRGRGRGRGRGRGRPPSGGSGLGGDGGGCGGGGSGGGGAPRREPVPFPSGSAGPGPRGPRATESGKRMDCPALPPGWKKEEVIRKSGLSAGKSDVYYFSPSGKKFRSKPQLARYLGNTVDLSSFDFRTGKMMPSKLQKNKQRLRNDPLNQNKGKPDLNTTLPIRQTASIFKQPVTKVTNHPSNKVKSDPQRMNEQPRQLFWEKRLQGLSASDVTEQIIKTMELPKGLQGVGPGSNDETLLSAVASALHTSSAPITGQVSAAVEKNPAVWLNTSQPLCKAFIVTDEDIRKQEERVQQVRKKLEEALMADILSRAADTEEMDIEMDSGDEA
# PfM18AAP inh = blocks P. falciparum M18 aspartyl aminopeptidase; recombinant PfM18AAP, H-Glu-NHMec fluorogenic cleavage; inhibition, % at 7.35 µM; hit rate 1.2% among 290,000; AID 1822;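 active = inhibition above the campaign mean inhibition over all tested compounds plus 3 SD, cut at about 28% in these data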;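 also: 0% = plate median of test compound wells and 100% = 2 mM ZnCl2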
# PRMT1 inh = inhibitors of human PRMT1. inhibition, % at 2.79 µM. Q99873. hit rate 1.3% among 370,000. recombinant PRMT1, activity-based probe fluorescence polarization;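 active = inhibition above about 21% made by adding two undisclosed values, limit read from the data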
# UHRF1 binding = UHRF1 methyl-DNA binding inhibition; Q96T88; UHRF1 binding to methylated oligo, TR-FRET; inhibition, % at 4.4 µM; hit rate 0.75% among 370,000; AID 687016; in the data active = inhibition above about 21%;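 also: UHRF1 SRA domain binding a hemimethylated CpG hairpin DNA probe; 0% = median of test compound wells and 100% = reference inhibitor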
# PfG6PD inh = PfG6PD (Plasmodium falciparum) enzyme inhibition; PfGluPho enzyme, NADPH resazurin-diaphorase fluorescence; inhibition, % at 20 µM; hit rate 0.78% among 350,000;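 active = inhibition reaching at least a set limit at 20 µM in the primary screen, cut at about 59% in these data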;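 also: 0% = DMSO wells with substrate and 100% = DMSO wells lacking glucose-6-phosphate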
# PfGluPho conf = PfG6PD inhibition, single-dose confirmed | recombinant PfGluPho, NADPH-diaphorase-resazurin fluorescence | hit rate 34% among 2,400 | shares compounds with PfG6PD inh | inhibition, % at 20 µM;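 active = inhibition of at least 50% at 20 µM in any single replicate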;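 also: 0% = DMSO with substrate and 100% = DMSO lacking glucose-6-phosphate substrate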
# Diaph ctr 10uM = inhibits diaphorase or oxidizes, flagging false PfG6PD hits. hit rate 39% among 820. shares compounds with PfG6PD inh. diaphorase-coupled resazurin reduction, fluorescence, NADPH 10 uM. inhibition, % at 20 µM;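 active = average inhibition reaching 50% or more with the compound at 20 µM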;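 also: resorufin red fluorescence formed as diaphorase reduces resazurin using NADPH; 0% = DMSO with enzyme and 100% = DMSO without enzyme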
# Diaph ctr 30uM = counter-screen for P. falciparum G6PD inhibitors: diaphorase inhibitors, oxidizers; shares compounds with PfG6PD inh; Diaphorase/resazurin coupled assay, resorufin fluorescence, 30 uM NADPH; inhibition, % at 20 µM; hit rate 29% among 820; AID 504863;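 active = inhibition averaging 50% or more, tested at 20 µM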;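 also: 0% = DMSO with enzyme and 100% = DMSO wells lacking diaphorase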
# Numbers without * were called inactive; nt = no result shown. Most compounds without a hit are left out; they make up all but 3.3% or so of the library.
SMILES,MBD2 DNA inh,PfM18AAP inh,PRMT1 inh,UHRF1 binding,PfG6PD inh,PfGluPho conf,Diaph ctr 10uM,Diaph ctr 30uM
Cc1onc(-c2ccccc2)c1C(=O)N/N=C/c1cn(C)c2ccccc12,-1.9,-3.8,1.4,0.8,90.0*,70.9*,68.2*,57.8*
O=C(CCC1CCCC1)Nc1cc(C(F)(F)F)ccc1N1CCOCC1,1.1,nt,2.4,2.9,26.9,nt,nt,nt
O=C(CSc1ccc2nnc(-c3ccc(F)cc3)n2n1)NCc1ccco1,-0.9,14.6,15.5,4.4,-12.3,nt,nt,nt
COC(=O)c1cc(-c2ccc(Oc3ccccc3)cc2)c(=O)n2c1CCC2,-0.8,nt,0.5,-0.3,nt,nt,nt,nt
COc1ccc(Cl)cc1NC(=O)Cn1c(C)csc1=O,-9.2,nt,-1.2,-2.2,6.8,nt,nt,nt
CCNc1ccccc1CP(=O)(c1ccccc1)c1ccccc1O (stereo not drawn),-3.8,3.4,74.6*,-1.2,81.1*,86.7*,43.7,23.0
N#Cc1cn(CCCOc2ccccc2)c2ccccc12,3.9,1.7,0.7,2.2,61.0*,19.9,nt,nt
O=C1/C(=N\S(=O)(=O)c2cccs2)C([n+]2ccccc2)=C([O-])c2ccccc21,-0.8,10.8,-2.9,6.4,65.1*,28.8,nt,nt
Nc1ccn([C@@H]2O[C@H](C(=O)N[C@H](Cc3ccccc3)C(=O)N3CCN(CCO)CC3)[C@@H](O)[C@H]2O)c(=O)n1,1.4,nt,2.6,0.8,nt,nt,nt,nt
CCOc1ccc(CNc2ccc(N3CCCC3)cc2)cc1,nt,13.6,nt,nt,94.8*,81.5*,27.0,13.9
CC(CCc1ccccc1)NC(=O)CN1CCN(c2ccc(O)cc2)CC1 (stereo not drawn),1.4,7.7,22.5*,-0.3,65.7*,2.7,nt,nt
Cc1ccc(C(=O)COC(=O)c2c(C)cc(=O)oc2C)cc1[N+](=O)[O-],-2.4,-5.0,-3.4,2.1,66.7*,-13.5,nt,nt
O=C(Cn1ccc(=O)[nH]c1=O)c1ccc([N+](=O)[O-])o1,2.0,nt,3.7,1.4,59.3*,33.5,nt,nt
COc1ccccc1/C=N/NC(=O)c1c(-c2ccccc2)noc1C,-6.2,10.0,-6.0,-0.3,87.0*,65.7*,83.9*,63.6*
CN(CC(=O)Nc1ccccc1Cl)C(=O)COC(=O)/C=C/c1cccc(C(F)(F)F)c1,2.9,nt,-0.8,-3.4,79.3*,29.4,nt,nt
CC1(c2nnnn2-c2ccc3c(c2)OCCO3)CSCC(=O)N1CCc1c[nH]c2ccccc12 (stereo not drawn),5.4,nt,-1.4,0.4,nt,nt,nt,nt
CCOC(=O)C1(Cc2cccc(OC)c2)CCN(Cc2ccccc2)CC1,1.0,0.6,0.9,5.7,21.6,nt,nt,nt
Cc1ccc(-c2c(C(=O)N/N=C/c3ccsc3)nnn2-c2nonc2N)cc1,0.3,1.4,3.0,1.5,82.2*,54.1*,46.0,47.1
O=C(NN1C(=O)c2ccccc2NC1c1ccccn1)c1ccc(Br)cc1 (stereo not drawn),1.2,22.6,-2.8,0.8,-14.8,nt,nt,nt
CCN(CC)c1ccc(C(=C2C=CC(=[N+](CC)CC)C=C2)c2ccccc2)cc1,-3.0,nt,-0.4,-1.5,99.8*,68.3*,-3.6,5.3
O=C(/C=C/c1ccccc1)NC(NC(=S)Nc1ccc(Cl)cc1Cl)C(Cl)(Cl)Cl (stereo not drawn),nt,2.0,nt,nt,61.8*,21.2,nt,nt
COc1cccc(C(=O)Nc2nnc(S(=O)(=O)N(C)Cc3ccc(F)cc3)s2)c1,2.0,-7.1,1.1,1.9,80.1*,48.4,nt,nt
O=C(CN1C(=O)NC2(CCOc3ccccc32)C1=O)c1ccc(F)c(F)c1 (stereo not drawn),-1.9,nt,-10.0,-0.8,4.8,nt,nt,nt
COCC(=O)N/N=C/c1ccc(Sc2nc3ccccc3s2)o1,-1.0,-1.4,0.4,-2.5,59.5*,21.1,nt,nt
CCOc1ccc(-n2c(=S)sc3c(=O)n(-c4ccccc4)c(SC)nc32)cc1,0.9,-13.8,0.9,0.3,-34.9,nt,nt,nt
SMILES,MBD2 DNA inh,PfM18AAP inh,PRMT1 inh,UHRF1 binding,PfG6PD inh,PfGluPho conf,Diaph ctr 10uM,Diaph ctr 30uM
O=C(CN1CCN(c2ccc(O)cc2)CC1)Nc1ccc(S(=O)(=O)N2CCCC2)cc1,2.2,nt,18.1,-4.2,60.1*,30.9,nt,nt
Clc1ccc(-c2nc3ccc(Cl)cn3c2Cc2cccc(Cl)c2)cc1,-6.7,nt,1.7,-1.6,nt,nt,nt,nt
CCOC(=O)c1ccc(N2CSC3=C(C#N)C(c4ccc(OC)cc4OC)CC(=O)N3C2)cc1 (stereo not drawn),-3.5,20.6,9.4,-0.8,53.8,nt,nt,nt
O=C(CSc1nc2ccccc2s1)N/N=C/c1cc([N+](=O)[O-])ccc1O,-0.5,8.3,-0.8,0.4,-16.8,nt,nt,nt
CCCCCCCCN1C(=O)[C@@H](CC(=O)NCCC(C)C)C[C@@]2(C(=O)OC)C1=C[C@H](C1CCCC1)O[C@@H]2C,3.4,nt,-1.0,-1.7,nt,nt,nt,nt
COc1ccc(CNC(=O)c2c(N)[nH]c(C(=O)c3ccccc3)c2-c2ccc3ccccc3c2)cc1OC,-2.7,nt,-2.5,-3.8,nt,nt,nt,nt
N#CC1=C(N)Oc2c(O)cc3ccccc3c2C1c1ccsc1 (stereo not drawn),-2.1,8.4,2.5,-0.2,91.8*,68.9*,63.8*,49.8
CCOc1ccccc1/C=N/NC(=O)c1ccc(Cn2cc([N+](=O)[O-])cn2)o1,-2.4,7.7,1.2,-0.2,60.8*,35.4,nt,nt
O=C1C(=NO)CCc2ccccc21,-7.3,nt,7.8,-0.7,61.6*,28.6,nt,nt
CCOC(=O)[C@]12CCCC=C1N(Cc1ccc(OC)cc1)C(=O)[C@@H]2CC(=O)N1CCCCC1,-5.6,nt,1.2,-1.7,nt,nt,nt,nt
COC1=C[C@H](C(=O)NCc2ccccn2)[C@@]2(C)Cc3ccccc3[C@H]2CC1=O,-3.6,nt,4.1,-1.1,nt,nt,nt,nt
O=C1c2ccccc2-c2onc3c(N4CCN(CCO)CC4)cc(N4CCN(C(=O)c5ccco5)CC4)c1c23,-7.4,21.9,14.9,-3.9,75.0*,34.8,nt,nt
Cc1cc(C)c(S(=O)(=O)Nc2cc(SCC(=O)O)c(O)c3ccccc23)cc1C,nt,-5.5,nt,nt,106.5*,98.4*,52.0*,39.2
N#C/C(=C/c1ccc(N2CCOCC2)o1)c1ccc(Br)cc1,-2.2,0.7,8.9,-5.1,80.3*,28.1,nt,nt
Cn1c2ccccc2c(=O)c2cc(C#CC3(O)CCCCC3)ccc21,5.0,4.0,0.9,-1.5,62.0*,34.6,nt,nt
COc1ccccc1-n1c(=S)[nH]c2c(sc(=S)n2-c2ccccc2C)c1=O,-5.0,-6.4,87.1*,-2.8,71.9*,23.4,nt,nt
O=C(c1ccc2c(c1)N(Cc1ccccc1F)C(=O)c1ccccc1S2)N1CCOCC1,1.3,-4.1,-6.5,-1.3,69.1*,34.7,nt,nt
O=S(=O)(N=C1C=CC(=NS(=O)(=O)c2ccccc2)c2ccccc21)c1ccccc1,-8.3,nt,16.6,5.5,61.8*,34.7,nt,nt
CCOc1ccc(-n2c(N)c(C(=O)NCc3ccco3)sc2=S)cc1,-2.2,15.4,6.2,4.4,85.4*,30.6,nt,nt
O=S(=O)(c1ccccc1)N1CCN=C1SCc1cccc(Cl)c1,3.7,-4.8,-1.1,0.3,81.8*,42.6,nt,nt
O=C(O)c1ccc2cccc(O)c2n1,-5.3,6.1,6.3,-0.3,65.8*,31.9,nt,nt
